This is an account of results in PubChem BioAssay AID1272365 (Small Molecule Screening Facility, UW Madison, 2018).

Several values for one entry are separate records, joined by “and”; a condition that tells them apart may be missing. Identical values can stand only once. About 2,600 (0.6%) of roughly 430,000 compounds were called active. Rule as the data show it: active = inhibition mostly above about 37% (no sharp cut-off); inactive = mostly below about 20%. Shown is part of a subset that was picked to be rich in actives.

The test system of the assay is PriA–SSB C-terminal tail interaction (Klebsiella pneumoniae). The experiment in a line: inhibitors of Klebsiella pneumoniae PriA binding to SSB C-terminal tail, primary screen, biochemical, AlphaScreen (AID 1272365).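 Also: plate controls were negative control peptide for no effect and reference peptide for full effect.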 Conditions: AlphaScreen SSBct-PriA binding, biotinylated peptide; at 33 µM, stronger effect = higher value.
The inhibition is the drop in the measured response relative to a control, in per cent. As for `COc1ccc(OC)c(Nc2nc(CC(=O)Nc3nc4ccccc4s3)cs2)c1`, the inhibition was 38% (active).
Turning to `O=C(NCc1cccnc1-c1cccs1)c1ccccn1`, the inhibition is -5% (inactive).
With `COc1ccc(C=Nc2cccc3ncccc23)cc1`, the inhibition was 86.5% (active).
`CCOc1ccccc1C(=O)N1CCN(c2ccc(-c3ccccn3)nn2)CC1`: the inhibition is 100% (active).
Take `c1ccc(OCc2nc(-c3ccccn3)n[nH]2)cc1`: the inhibition was 104% (active).
Consider `COc1ccc(OC)c(NC(=S)NCc2ccc3c(c2)cc(C)n3C)c1`, for which the inhibition is 81.2% (active).
As for `CS(=O)(=O)N1CCCC1C(=O)Nc1nc2c(F)cc(F)cc2s1` (centres undefined), the inhibition was 5% (inactive).
Regarding `Clc1cccc(N=C2NN=C(c3ccc4c(c3)OCCO4)CS2)c1`, the inhibition is 44.3% (active).
For `O=C(CSc1ccc(-c2ccccn2)nn1)Nc1ccccc1`, the inhibition was 90.4% (active).
Turning to `CCC(C)c1ccccc1N1CC(C(=O)N2CCN(S(=O)(=O)c3ccc(F)cc3)CC2)CC1=O` (centres undefined), the inhibition was 44% (active).
Consider `O=C(c1cc(Cl)sc1Cl)N(CC1CCCO1)c1nc2c(F)cc(F)cc2s1` (centres undefined), for which the inhibition was -20% (inactive).
As for `COc1ccc(OCc2nc(-c3ccccn3)n[nH]2)cc1`, the inhibition was 101% (active).
As to `O=C(Cc1csc(Nc2ccc(OC(F)(F)F)cc2)n1)NCc1ccco1`, the inhibition is -4% (inactive).
Take `COc1ccc(F)cc1S(=O)(=O)Nc1ccc2c(c1)CCCN2S(=O)(=O)c1ccccc1`: the inhibition is 1% (inactive).
For `CCOC(=O)c1sc(NC(=O)CSc2nnc(CNC(=O)c3ccc(Cl)cc3Cl)n2C)c(C(=O)OCC)c1C`, the inhibition is 5% (inactive) and -12% (inactive).
For `CN(C)CCN(C(=O)c1cc2cc([N+](=O)[O-])ccc2s1)c1nc2cc3c(cc2s1)OCO3`, the inhibition is 28% (inactive).
On to `Cc1ccc(/C=C/S(=O)(=O)N2CC(S(=O)(=O)c3ccc(F)cc3)C2)cc1`, for which the inhibition is -9% (inactive).
Next, `O=C(CCN1C(=O)C2C3C=CC(C3)C2C1=O)Nc1ccccc1F` (centres undefined): -14.1% (inactive); `O=C(C1CC(=O)N(c2ccc(F)cc2)C1)N1CCN(c2ccccc2)CC1` (centres undefined): -4.67% (inactive); `CC(CCC(C)C)=NNc1ccc(S(N)(=O)=O)cc1[N+](=O)[O-]`: 42.4% (active).
Regarding `NS(=O)(=O)c1ccc(NC(=O)c2cn(Cc3cccc(F)c3)nc2OCc2cccc(F)c2)cc1`, the inhibition is -16% (inactive).
Take `COc1cccc(CCNC(=O)C2CS(=O)(=O)CN2C(=O)c2ccccc2)c1` (centres undefined): the inhibition is -9% (inactive).
Then `O=S(=O)(c1ccccc1F)N1CCN(c2cnnc(N3CCCC3)c2)CC1`, with 0% (inactive); and `Cc1ccc(SCCC(=O)Nc2nc(-c3ccc4c(c3)OCCO4)cs2)cc1`, with 8% (inactive).
In the case of `Cc1csc(OCC(=O)Nc2ccc(C)c(C)c2)n1`, the inhibition is -9.32% (inactive).
With `O=C(COc1ccccc1F)NNC(=O)c1ccc(N2CCCCC2)c([N+](=O)[O-])c1`, the inhibition was 13.6% (inactive).
For `O=C(NN=Cc1cccc2ccccc12)c1cccnc1`, the inhibition is -10.5% (inactive).
Take `CCCCOC(=O)NCN1C(=O)C2C3C=CC(C3)C2C1=O` (centres undefined): the inhibition is 9.26% (inactive).
In the case of `CCCCCCCCn1c(NS(=O)(=O)c2ccc(Cl)cc2)c(S(=O)(=O)c2ccccc2)c2nc3ccccc3nc21`, the inhibition is 49.6% (inactive).
Next, `Cc1ccccc1OCCC(=O)Nc1c(C)n(C)n(-c2ccccc2)c1=O`: -12.4% (inactive); `Oc1ccc(CN2CCCC2)c2cccnc12`: 106% (active); `COc1ccc(C)cc1NC(=O)Cc1csc(NS(=O)(=O)c2ccccc2)n1`: 6% (inactive).
Then `CC(=O)Nc1ccc(C(=O)N2CCc3nc4ccc(Cl)cn4c(=O)c3C2)cc1`, with -7% (inactive); and `c1ccc(Cc2nnc(-c3ccc4c(c3)OCCO4)o2)cc1`, with -10% (inactive); and `COc1ccc2nc(N(CCN3CCOCC3)C(=O)c3ccccc3S(C)(=O)=O)sc2c1`, with 0% (inactive).
Take `Cn1nc(CNS(=O)(=O)C2CC2)cc1-c1ccco1`: the inhibition was -8% (inactive).
In the case of `CC(=O)c1c(C)n(-c2ccc(C)cc2)c2ccc(O)cc12`, the inhibition was -0.78% (inactive).
Then `Nn1c(SCC(=O)NC2CCCCC2)nnc(CCC(=O)O)c1=O`, with -5% (inactive).
Consider `Cc1ccc(NC(=O)C2CCCN2S(=O)(=O)c2cccc3cccnc23)c(C)c1` (centres undefined), for which the inhibition was -5.79% (inactive).
Take `O=C(Cc1cc(-c2ccc3c(c2)OCO3)on1)Nc1ccc(OC(F)(F)F)cc1`: the inhibition is 1% (inactive).
As for `Cc1cc(NC(=O)CSc2nnc(C)c3cnn(-c4ccc(F)cc4)c23)no1`, the inhibition is -7% (inactive) and -11% (inactive).
`Cc1cc(C)c2nc(N(CCn3cccn3)C(=O)c3cc4ccccc4o3)sc2c1`: the inhibition was -1% (inactive).
As for `O=C(Cc1cc(=O)[nH]c(SCc2cccc(Cl)c2)n1)Nc1ccc2c(c1)OCCO2`, the inhibition is 12% (inactive).
In the case of `Cc1ccc(S(=O)(=O)Nc2c(S(=O)(=O)c3ccccc3)c3nc4ccccc4nc3n2Cc2ccccc2)cc1`, the inhibition is 34.2% (inactive).
As to `Cc1cc(C)c(S(=O)(=O)NCCC(=O)NCc2cccnc2)cc1N(C)S(C)(=O)=O`, the inhibition was -9% (inactive).
Turning to `COc1ccc(-c2nnc(NC(=O)c3ccc(SC)cc3)o2)cc1`, the inhibition is -3% (inactive).
For `COc1ccc(OC)c(NC(=O)c2ccc(S(=O)(=O)NC3CC3)cc2)c1`, the inhibition is 16% (inactive).
Next, `Cc1ccccc1C(=O)NCC(c1ccco1)N1CCc2ccccc21` (centres undefined): -7.16% (inactive); `COc1cccc2sc(N(CCCN(C)C)C(=O)c3ccc(F)cc3)nc12`: -18% (inactive).
As for `O=C(Nc1nc(-c2ccc(Cl)cc2Cl)cs1)c1ccc(N2C(=O)CCC2=O)cc1`, the inhibition was 64% (active).
As for `CCOC(=O)c1c(NC(=O)CSc2nnc(Cc3csc(N)n3)n2C)sc(C)c1C`, the inhibition is -7% (inactive) and 53.5% (active).
Then `COc1cccc(NC(=O)C2C(c3ccccc3)C2(Cl)Cl)c1` (centres undefined), with -12.2% (inactive).
For `O=[N+]([O-])c1ccccc1NCc1ccccc1Cl`, the inhibition is -2.79% (inactive).
Regarding `COC(=O)c1ccc(S(=O)(=O)NCC2(c3ccc(F)cc3)CC2)cc1`, the inhibition is -24% (inactive).
Next, `Cc1cc2cc3c(N)[nH]nc3nc2cc1C`: -6.78% (inactive); `CCn1cc(NC(=O)N2CCCc3ccccc32)c2ccccc21`: 2% (inactive).
Then `O=C(NCCCn1ccnc1)C(=O)NCC1OCCN1S(=O)(=O)c1cc(F)ccc1F` (centres undefined), with 70.1% (active); and `O=C(NCc1cncc(-c2cccs2)c1)c1ccc2ncsc2c1`, with -4% (inactive).
As for `Cc1cccc(OCCNC(=S)NC(=O)c2cccnc2)c1`, the inhibition is 1.76% (inactive).
For `Cc1ccc(NC(=O)CCc2csc(NC(=O)c3ccc(=O)[nH]c3)n2)cc1Cl`, the inhibition is -9% (inactive).
Take `C=CCNC(=S)NN=C(C)c1cc(OC)c(OC)c(OC)c1`: the inhibition was -5.43% (inactive).
For the compound `CCCCOc1ccc(C(=O)Nc2ccc3c(c2)C(=O)N(C)C3=O)cc1`, the inhibition was -4% (inactive).
Turning to `COC(=O)C1CCN(C(=O)CCc2csc3nc(-c4ccc(OC)cc4)cn23)CC1`, the inhibition is -11% (inactive).
As to `CCc1ccc(S(=O)(=O)N2CCOC(c3ccccc3)C2)s1` (centres undefined), the inhibition is -11% (inactive).
In the case of `NC(=O)C1CCN(C(=O)N[C@H]2CC(=O)N(c3ccc(F)cc3)C2)CC1`, the inhibition is 2% (inactive).
Regarding `Cc1cc(S(=O)(=O)N2CCOC23CCN(C(=O)c2cc(=O)c4ccccc4o2)CC3)ccc1F`, the inhibition is -9% (inactive).
`Cc1cc(NC(=O)C(C)(C)CCl)n(-c2ncnc3c2cnn3-c2cccc(C)c2C)n1`: the inhibition is 11% (inactive).
Next, `COC(=O)c1c(NC(=O)c2cc(C)no2)sc2c1CCCC2`: 0% (inactive); `COCCN1CCCc2ccc(NS(=O)(=O)CCc3ccccc3)cc21`: 34% (active); `Cc1cc(-c2nnc(NC(=O)c3ccc(C(=O)c4ccccc4)cc3)o2)nn1C`: 3% (inactive).
`O=C(Cn1c(C2CC2)nc2c(cnn2-c2ccccc2)c1=O)Nc1cccc(Cl)c1`: the inhibition was 2% (inactive).
Regarding `Cc1ccccc1-n1c(O)c(C=CC=Nc2ccccc2)c(=O)[nH]c1=O`, the inhibition is 4.92% (inactive).
Then `O=C([C@@H]1CC=CCC1)N1CCN(c2ccc(-n3cncn3)nn2)CC1`, with -9% (inactive); and `CCCOc1ccc(-c2nc(C#N)c(N3CCCCC3)o2)cc1`, with 90% (active).
On to `O=C(Cc1csc(SCc2ccc(Cl)cc2)n1)Nc1ccc2c(c1)OCO2`, for which the inhibition is 1% (inactive).
On to `CCn1ccnc1CN1CCN(C)CC1`, for which the inhibition was 0% (inactive).
For the compound `Brc1c(-c2ccccc2)nc2n1CCC2`, the inhibition is 57% (active).
On to `CCOc1ccc(NC(=O)CCS(=O)(=O)c2cccc3nsnc23)cc1`, for which the inhibition is -12% (inactive).
Take `O=C(O)c1cc(Br)cs1`: the inhibition is -5% (inactive).
On to `Cc1cccc(CCNS(=O)(=O)c2ccc3c(c2)NC(=O)CO3)c1`, for which the inhibition was 1.31% (inactive).
For `COc1ccc(NC(=O)Nc2nnc(SCC(=O)Nc3cccc([N+](=O)[O-])c3)s2)cc1`, the inhibition was -16% (inactive).
On to `COc1ccc(S(=O)(=O)N2CCOCC2)cc1NC(=O)CSc1ncnc2ccccc12`, for which the inhibition was -9.78% (inactive).
Next, `O=C(COc1ccccc1[N+](=O)[O-])NC1CC1`: -0.67% (inactive); `COc1ccc(CCS(=O)(=O)NCC(=O)N2CCOC(c3ccccc3)C2)cc1` (centres undefined): 2% (inactive); `CC(=O)N1N=C(c2ccncc2)OC1(Cc1ccccc1)Cc1ccccc1`: -8.22% (inactive).
Next, `CCOc1ccc2nc(N(CCN(C)C)C(=O)c3ccc(S(=O)(=O)N4CCC(C)CC4)cc3)sc2c1`: 29% (inactive); `CCCC(=O)OCC(=O)Nc1cc(Cl)ccc1[N+](=O)[O-]`: 42.6% (active); `Cc1ccc(Cl)cc1-n1ccn(CC#N)c(=O)c1=O`: -5% (inactive).
Take `CCOC(=O)CSc1nnc(CNC(=O)Cc2ccccc2)n1-c1ccccc1OC`: the inhibition is -1.32% (inactive).
Next, `O=C1c2ccccc2NC(c2ccccn2)N1NS(=O)(=O)c1ccccc1` (centres undefined): -13.5% (inactive).
Then `Cc1ccc2nc(N(CCN(C)C)C(=O)c3ccc(S(=O)(=O)N4CCCCCC4)cc3)sc2c1`, with 35% (active); and `Cc1ccc2nc(C(=O)O)cc(Nc3ccc(C)c(C)c3)c2c1`, with -5% (inactive); and `CC(=NNC(=O)c1c(Cl)c(C)nn1C)c1cccc(NC(=O)C2CCCC2)c1`, with 2.34% (inactive).
In the case of `O=C(NCCn1ccnc1-c1ncccn1)NCc1cccs1`, the inhibition is 71% (active).
